The text below walks through data of PubChem BioAssay (Tox21).

Inconclusive results are not listed. Some structures have more than one record in an assay (separate samples or runs), and their calls can disagree. Calls of active or inactive are those of the source. Calls follow the shape of the dose curve; as a rule, active = well fitted activation curve with a large enough effect in the repeat runs; inconclusive = weak or mixed curves; inactive = flat fitted curve, though single readings scatter.
% is scaled to controls: 0 for no effect and ±100 for the full control effect; potency is read from the fitted curve at half-maximal effect.

The assay is described as follows: A CellTox Green Cytotoxicity Assay to monitor cytotoxicity in HepG2 cells - 16 hour (AID 1224876). Also: nearly all actives have a fitted effect of over 45% in size. The conditions noted are these: CellTox Green fluorescence; series mostly up to 76.8 µM; cytotoxicity increase: at the top concentration. An excerpt:
National Center for Advancing Translational Sciences [NCATS]
NIH Chemical Genomics Center [NCGC]
U.S. Environmental Protection Agency [EPA]
National Institutes of Environmental Health Sciences [NIEHS]
National Toxicology Program [NTP]
Cell-based models are critical for drug discovery. Determining the natural cytotoxic effects resulting from test compounds is an essential research activity. A CellTox Green Cytotoxicity Assay to monitor cytotoxicity in real time of continues cell culture during 40 hours of the compound treatment was used to screen Tox21 10K library compounds in HepG2 cells. CellTox Green Cytotoxicity Assay is a nonlytic, homogeneous, biofluorescent method to measure cytotoxicity in cell culture after experimental manipulation. The assay system uses a proprietary asymmetric cyanine dye that is excluded from viable cells but preferentially stains the dead cell's DNA. […] Viable cells produce no appreciable increases in fluorescence. Therefore, the fluorescence signal produced by the binding interaction with dead cell DNA is proportional to cytotoxicity.
The mixture of HepG2 cell suspension and reagents were dispensed at 600cells/6 ul/well in 1536-well tissue culture treated black solid bottom plates using a Multidrop dispenser. After the assay plates were incubated at a 37 C/5% CO2 incubator for 5 hours, 23 nL of compounds dissolved in DMSO, positive and negative controls was transferred to the assay plate by a pintool work station. The plates were incubated at 37 C for 40 hours. The fluorescence intensity were measured at 0h, 8h, 16h, 24h, 32h and 40h time points using ViewLux plate reader during compound treatment.
As to `CCCCOP(=O)(CCCC)OCCCC`, the “cytotoxicity increase” value is -7.03% (inactive).
Consider `O=C(Cl)c1ccc(Cl)cc1`, for which the “cytotoxicity increase” value is -6.98% (inactive).
As for `Cc1cc(N=Nc2ccccc2C)ccc1N`, the Potency result is “inactive”.
The same measure, in the same setting: the same measure for `CCCCN(CCCC)C(=S)[S-].CCCCN(CCCC)C(=S)[S-].[Zn+2]`: 48.9 µM (active).
On to `SCc1ccco1`, for which the “cytotoxicity increase” value is 1.58% (inactive).
Regarding `CC(C)CCCCCOC(=O)c1ccccc1C(=O)OCCCCCC(C)C`, the “cytotoxicity increase” value is -0.16% (inactive).
As for `CC(C)Oc1cccc(NC(=O)c2ccccc2C(F)(F)F)c1`, the Potency was 43.6 µM (active).
The same measure, in the same setting: next, `CCCCCCCCc1ccc(O)cc1`: 38 µM (active).
Turning to `N#CCCSCCC#N`, the “cytotoxicity increase” value is 4.92% (inactive).
With `COc1cccc2c1C(=O)c1c(O)c3c(c(O)c1C2=O)C[C@@](O)(C(=O)CO)CC3OC1CC(N2CCOC(OC)C2)C(O)C(C)O1` (stereo not given in full), the Potency was 23.9 µM (active).
Take `ClC(Cl)=C(Cl)Cl`: the “cytotoxicity increase” value was 4.47% (inactive).
The same measure, in the same setting: next, `CCOCn1c(-c2ccc(Cl)cc2)c(C#N)c(Br)c1C(F)(F)F`: 7.93% (inactive).
For `O=C(O)COc1nc(Cl)c(Cl)cc1Cl`, the Potency was 12.6 µM (active).
As to `CN(CCCC(=O)c1cccnc1)N=O`, the “cytotoxicity increase” value is -11.5% (inactive).
Regarding `CN(C)C(=S)[S-].CN(C)C(=S)[S-].[Cu+2]`, the Potency is 4.23 µM (active).
Take `C[C@@H]1O[C@@H](O[C@H]2C[C@@H](O)[C@]3(CO)[C@H]4[C@H](O)C[C@]5(C)[C@@H](C6=CC(=O)OC6)CC[C@]5(O)[C@@H]4CC[C@]3(O)C2)[C@H](O)[C@H](O)[C@H]1O`: the Potency entry was “inactive”.
`Oc1ccccc1Br`: the “cytotoxicity increase” value was 0.606% (inactive).
Consider `CC(=O)/C=C/c1ccc2c(c1)OCO2`, for which the “cytotoxicity increase” value was 5.76% (inactive).
Take `CN(C)S(=O)(=O)N(SC(F)(Cl)Cl)c1ccccc1`: the Potency is 12.3 µM (active).
Regarding `OC(Cc1ccccc1Cl)(Cn1cncn1)C1(Cl)CC1` (stereo not given), the “cytotoxicity increase” value is -6.68% (inactive).
Same read-out and setting: the same measure for `N#Cc1ccccc1Cl`: -0.818% (inactive); for `COCC(=O)N(c1c(C)cccc1C)[C@H](C)C(=O)OC`: -0.772% (inactive).
On the same count and under the same terms, next, `Brc1c(Br)c(Br)c(Oc2c(Br)c(Br)c(Br)c(Br)c2Br)c(Br)c1Br`: -3.41% [at 15.8 µM] (inactive).
The same measure, in the same setting: the same measure for `Clc1ccc(C(Cl)(Cl)Cl)c(Cl)c1`: 22% (inactive).
Regarding `Clc1ccc(COC(Cn2ccnc2)c2ccc(Cl)cc2Cl)cc1` (stereo not given), the Potency was 54.7 µM (active).
Regarding `CC1(C)C(/C=C(\Cl)C(F)(F)F)C1C(=O)OC(C#N)c1cccc(Oc2ccccc2)c1` (stereo not given), the “cytotoxicity increase” value was -14.3% (inactive).
The same measure, in the same setting: the same measure for `COC(=O)N(C(=O)N1COC2(C(=O)OC)Cc3cc(Cl)ccc3C2=N1)c1ccc(OC(F)(F)F)cc1` (stereo not given): -9.63% [at 35.3 µM] (inactive).
Still for that read-out and setting: the same measure for `C1CCC2CCCCC2C1` (stereo not given): -10.2% (inactive); for `CCSC(C)CC1CC(=O)C(/C(CC)=N/OC/C=C/Cl)=C(O)C1` (stereo not given): 2% [at 35.3 µM] (inactive); for `CC(=[OH+])/C=C(/C)[O-].CC(=[OH+])/C=C(\C)[O-].CC(=[OH+])/C=C(\C)[O-].[Fe]`: -15.9% (inactive).
As to `[Cd+2].[Cl-].[Cl-]`, the Potency is 55.4 µM (active) and inactive.
`O=C(O)C1C2CCC(O2)C1C(=O)O` (stereo not given): the Potency entry is “inactive”.
Regarding `CC(C)[C@H](C(=O)OC(C#N)c1cccc(Oc2ccccc2)c1)c1ccc(OC(F)F)cc1` (stereo not given in full), the “cytotoxicity increase” value is -10.9% (inactive).
On to `[Cl][Sn]([c]1ccccc1)([c]1ccccc1)[c]1ccccc1`, for which the Potency was 3.29 µM (active).
Turning to `NC(=O)CCl`, the “cytotoxicity increase” value is 2.77% (inactive).
The same measure, in the same setting: next, `COS(=O)(=O)c1ccc(C)cc1`: -0.304% (inactive); `Fc1ccc(Oc2ccnc3cc(Cl)cc(Cl)c23)cc1`: 0.654% (inactive).
With `Cc1c(Cl)c(=O)oc2cc(OP(=O)(OCCCl)OCCCl)ccc12`, the “cytotoxicity increase” value was -5.27% [at 35.3 µM] (inactive).
On to `CCCN(CCC)c1c([N+](=O)[O-])cc(S(N)(=O)=O)cc1[N+](=O)[O-]`, for which the Potency is 33.5 µM (active).
Consider `Cc1cccc(OP(=O)(Oc2cccc(C)c2)Oc2cccc(C)c2)c1`, for which the “cytotoxicity increase” value is -10.2% (inactive).
